Several values for one entry are separate records, joined by “and”; a condition that tells them apart may be missing. Identical values can stand only once. Records with an inconclusive call do not appear. Where a structure was tested more than once in an assay, its records may differ in their call. Activity calls are given as the source filed them. Unless noted, the call rests on the fitted dose curve; in most records, active means well fitted curve in the direction sought with a large enough effect in the repeat runs; inconclusive means weak or mixed curves; inactive means no such curve, though single readings can be large; an effect the other way counts as inactive or inconclusive.
How the values were obtained:
[1] = qHTS assay to identify small molecule antagonists of the sonic hedgehog signaling (Shh) pathway (AID 1259369; calls by dose curve; further: nearly all actives have a fitted effect of over 45% in size; further: potency means the concentration at half of the fitted maximal effect)
How it was run: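 Antagonist mode: compound added to 3T3 Gli1-Luc cells followed by conditioned-medium stimulation, 24 h at 37 C, 5% CO2. Inhibition taken as loss of Gli1-driven luciferase luminescence.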

[2] = target: Estrogen receptor beta (Homo sapiens) (UniProt Q92731); test: qHTS assay to identify small molecule agonists of the estrogen receptor beta (ER-beta) signaling pathway (AID 1259377; active means well fitted activation curve with a large enough effect in the signal ratio in the repeat runs, not every such curve was filed as active; the % refers to the signal ratio)
How it was run: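 A UAS-controlled beta-lactamase reporter in ER-beta-UAS-bla HEK293T cells reports receptor activation. Compounds act for 16 hr at 37C in 2% charcoal-stripped serum, and a FRET substrate is read by fluorescence after 2 hours.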

[3] = target: Estrogen receptor beta (Homo sapiens) (UniProt Q92731); test: qHTS assay to identify small molecule antagonists of the estrogen receptor beta (ER-beta) signaling pathway (AID 1259378; active means well fitted inhibition curve with a large enough effect in the signal ratio in the repeat runs, not every such curve was filed as active; the % refers to the signal ratio)
How it was run: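 Antagonist mode: compounds added to beta-lactamase reporter HEK293T ER-beta-UAS cells stimulated with E2 (1nM final), 16 hr at 37C. LiveBLAzer B/G FRET substrate, 2 hours room temperature, fluorescence read-out.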

[4] = qHTS assay to identify small molecule agonists of the androgen receptor (AR) signaling pathway in the presence of an antagonist - cell viability counter screen (AID 1259379);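 further: MDA-kb2 human breast cancer cells carrying an MMTV luciferase reporter; series mostly up to about 92 µM; nearly all actives have a fitted effect of over 25% in size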
How it was run: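 Cytotoxicity counter-screen run in the same wells as the nilutamide-challenged (3.0 µM final) AR agonist assay in MDA-kb2 cells. Compounds tested at 15 concentrations for 16 h, 37 °C without CO2; CellTiter-Fluor fluorescence read.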

[5] = qHTS assay to identify small molecule agonists of the estrogen receptor beta (ER-beta) signaling pathway - cell viability counter screen (AID 1259380); further: nearly all actives have a fitted effect of over 30% in size; further: potency means the concentration at half of the fitted maximal effect
How it was run: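 Cell viability counter screen: CellTiter-Glo luminescence (30 min, room temperature) measured in the same wells as the beta-lactamase readout, after 16 hr compound exposure at 37C of ER-beta-bla HEK293T cells in 2% charcoal-stripped FBS medium.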

[6] = qHTS assay to identify small molecule antagonists of the estrogen receptor beta (ER-beta) signaling pathway - cell viability counter screen (AID 1259382); further: nearly all actives have a fitted effect of over 55% in size; further: potency means the concentration at half of the fitted maximal effect
How it was run: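 Cytotoxicity was measured in the same wells by CellTiter-Glo luminescence after 30 min at room temperature. Cells were ER-beta-bla HEK293T in charcoal-stripped serum, given compound together with 1 nM E2 and incubated 16 h at 37C.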

[7] = qHTS assay to identify small molecule agonists or antagonists of the thyroid stimulating hormone receptor (TSHR) signaling pathway - wild type cell line counter screen (AID 1259384; calls by dose curve)
How it was run: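 Counter screen in untransfected Hek293: compounds (15-point titration, triplicate) plus phosphodiesterase inhibitor Ro20-1724 added after 18 h plating; 30 min RT. Intracellular cAMP via competitive d2/cryptate immunoassay, 1 h incubation.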

[8] = qHTS assay to identify small molecule agonists of the estrogen receptor alpha (ER-alpha) signaling pathway in the presence of an antagonist - cell viability counter screen (AID 1259386); further: series mostly up to about 92 µM; nearly all actives have a fitted effect of over 30% in size
How it was run: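 Compounds tested at 15 concentrations for 22 h at 37C alongside 10.0nM (final) ICI-182,780 antagonist, in VM7Luc4E2 cells grown in phenol red-free, charcoal-stripped medium. Viability read by CellTiter-Fluor fluorescence after 1 h reagent incubation.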

[9] = target: Progesterone receptor (Homo sapiens) (UniProt P06401); test: qHTS assay to identify small molecule agonists of the progesterone receptor (PR) signaling pathway (AID 1346784; calls by dose curve; further: nearly all actives have a fitted effect of over 30% in size)
How it was run: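 Agonist mode, quantitative HTS format in a HEK 293T line expressing a UAS-controlled beta-lactamase reporter; 16 hr compound exposure at 37C in 2% charcoal-stripped FBS, then LiveBLAzer B/G FRET fluorescence.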

[10] = target: Progesterone receptor (Homo sapiens) (UniProt P06401); test: qHTS assay to identify small molecule antagonists of the progesterone receptor (PR) signaling pathway (AID 1346795; active means well fitted inhibition curve with a large enough effect in the signal ratio in the repeat runs, not every such curve was filed as active; the % refers to the signal ratio)
How it was run: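 HEK293T PR-UAS-bla reporter cells in charcoal-stripped serum (2%) received compound after a 6 hr settling period, followed by R5020 agonist at 1 nM final; 16 hr incubation preceded the FRET substrate step and fluorescence measurement.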

[11] = qHTS assay to identify small molecule antagonists of the progesterone receptor (PR) signaling pathway - cell viability counter screen (AID 1346798); further: series mostly up to about 92 µM; nearly all actives have a fitted effect of over 50% in size
How it was run: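 Same-well multiplex: after 16 hr at 37C with compound and R5020 stimulation, HEK293T cells carrying a UAS-bla reporter received LiveBLAzer substrate (2 hr RT), then CellTiter-Glo (30 min RT) for luminescent viability.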

[12] = qHTS assay to identify small molecule agonists of the progesterone receptor (PR) signaling pathway - cell viability counter screen (AID 1346799; calls by dose curve; further: nearly all actives have a fitted effect of over 45% in size; further: potency means the concentration at half of the fitted maximal effect)
How it was run: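 Counter screen for cytotoxicity: compound-treated PR-UAS-bla HEK293T cells (16 hr, 37C, 5% CO2) were assayed with CellTiter-Glo, luminescence measured after 30 min at room temperature.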

[13] = qHTS assay to identify small molecule antagonists of the TGF-beta/Smad signaling pathway - cell viability counter screen (AID 1346824); further: nearly all actives have a fitted effect of over 50% in size
How it was run: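 Cytotoxicity counter-screen run in the same wells as the beta-lactamase Smad reporter read: CellTiter-Glo luminescence after 30 min at room temperature. HEK 293T SBE-bla cells had 5 hr compound exposure at 37 C with TGF-beta1 (0.25 ng/mL stock).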

[14] = qHTS assay to identify small molecule agonists of the TGF-beta/Smad signaling pathway - cell viability counter screen (AID 1346829); further: top concentration of the series differs between compounds; nearly all actives have a fitted effect of over 45% in size
How it was run: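 In parallel with the Smad reporter read, viability of HEK 293T cells stably carrying SBE-bla is quantified by ATP luminescence following 5 hr compound treatment.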

[15] = qHTS assay to identify small molecule agonists of the TGF-beta/Smad signaling pathway (AID 1346859; active means well fitted activation curve with a large enough effect in the signal ratio in the repeat runs, not every such curve was filed as active; the % refers to the signal ratio; further: series mostly up to about 77 µM)
How it was run: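 Smad-responsive beta-lactamase reporter cells (HEK 293T) received compounds from DMSO stocks after overnight attachment, were incubated 5 hr, then treated 2 hr with FRET substrate before dual-emission fluorescence measurement (405 nm excitation).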

[16] = target: Thyrotropin-releasing hormone receptor (Homo sapiens) (UniProt P34981); test: qHTS assay to identify small molecule antagonists of the thyrotropin-releasing hormone receptor (TRHR) signaling pathway (AID 1346877; active means well fitted inhibition curve with a large enough effect in the repeat runs, not every such curve was filed as active; further: series mostly up to about 51 µM)
How it was run: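 Antagonist mode: after a 5 min room-temperature compound exposure, cells were stimulated with 1 nM (final) TRH. Dye-loaded TRHR-HEK293 cells were used, and calcium-dependent fluorescence was followed for 3 min, with 15-point titrations run in triplicate.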

[17] = target: Thyrotropin receptor (Homo sapiens) (UniProt P16473); test: qHTS assay to identify small molecule antagonists of the thyroid stimulating hormone receptor (TSHR) signaling pathway (AID 1259385; calls by dose curve; further: nearly all actives have a fitted effect of over 20% in size)
How it was run: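 Antagonist mode: compound-treated TSHR-expressing HEK293 cells were stimulated with 1.5 ng/mL TSH (final) in presence of Ro20-1724 for 30 min at RT. HTRF cAMP detection after 1 h; each compound tested at 15 concentrations, triplicate.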

[18] = target: Thyrotropin-releasing hormone receptor (Homo sapiens) (UniProt P34981); test: qHTS assay to identify small molecule agonists of the thyrotropin-releasing hormone receptor (TRHR) signaling pathway (AID 1346891; calls by dose curve;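 further: HEK293 cells expressing TRHR with calcium dye readout; series mostly up to about 58 µM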)
How it was run: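 Agonist-mode calcium mobilisation screen: TRHR-transfected HEK293 cells cultured overnight (18 h), dye-loaded for 2 h at 37 °C, exposed to compounds, and monitored by fluorescence for 3 min.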

[19] = target: Estrogen receptor (Homo sapiens) (UniProt P03372); test: qHTS assay to identify small molecule agonists of the estrogen receptor alpha (ER-alpha) signaling pathway in the presence of an antagonist (AID 1259383; calls by dose curve; further: top concentration of the series differs between compounds; nearly all actives have a fitted effect of over 15% in size)
How it was run: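 Agonist-mode confirmation run in the presence of 10.0nM (final) ICI-182,780 antagonist. The reporter was ERE-driven luciferase in VM7Luc4E2 cells, grown in charcoal-stripped serum. Cells were exposed to 15-concentration compound series for 22hr, then ONE-Glo luminescence was read.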

Measured: Potency

Chain of Estrogen receptor (Homo sapiens) (P03372 whole entry, looked up): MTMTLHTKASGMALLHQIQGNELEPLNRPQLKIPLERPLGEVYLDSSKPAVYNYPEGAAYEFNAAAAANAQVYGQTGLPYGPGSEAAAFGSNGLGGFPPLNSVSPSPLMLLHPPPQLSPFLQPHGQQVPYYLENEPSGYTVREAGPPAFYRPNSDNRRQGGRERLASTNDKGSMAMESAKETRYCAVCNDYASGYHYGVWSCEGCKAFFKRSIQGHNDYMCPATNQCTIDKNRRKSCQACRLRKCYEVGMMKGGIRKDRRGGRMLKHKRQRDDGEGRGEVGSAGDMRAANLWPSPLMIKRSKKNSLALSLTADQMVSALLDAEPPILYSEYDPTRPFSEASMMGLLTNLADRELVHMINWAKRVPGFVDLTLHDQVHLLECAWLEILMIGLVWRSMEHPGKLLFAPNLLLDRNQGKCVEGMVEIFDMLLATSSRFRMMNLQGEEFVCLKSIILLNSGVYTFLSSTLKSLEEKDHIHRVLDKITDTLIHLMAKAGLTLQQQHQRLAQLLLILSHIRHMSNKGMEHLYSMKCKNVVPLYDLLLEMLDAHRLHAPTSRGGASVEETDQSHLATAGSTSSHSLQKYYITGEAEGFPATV
Chain of Estrogen receptor beta (Homo sapiens) (Q92731 whole entry, looked up): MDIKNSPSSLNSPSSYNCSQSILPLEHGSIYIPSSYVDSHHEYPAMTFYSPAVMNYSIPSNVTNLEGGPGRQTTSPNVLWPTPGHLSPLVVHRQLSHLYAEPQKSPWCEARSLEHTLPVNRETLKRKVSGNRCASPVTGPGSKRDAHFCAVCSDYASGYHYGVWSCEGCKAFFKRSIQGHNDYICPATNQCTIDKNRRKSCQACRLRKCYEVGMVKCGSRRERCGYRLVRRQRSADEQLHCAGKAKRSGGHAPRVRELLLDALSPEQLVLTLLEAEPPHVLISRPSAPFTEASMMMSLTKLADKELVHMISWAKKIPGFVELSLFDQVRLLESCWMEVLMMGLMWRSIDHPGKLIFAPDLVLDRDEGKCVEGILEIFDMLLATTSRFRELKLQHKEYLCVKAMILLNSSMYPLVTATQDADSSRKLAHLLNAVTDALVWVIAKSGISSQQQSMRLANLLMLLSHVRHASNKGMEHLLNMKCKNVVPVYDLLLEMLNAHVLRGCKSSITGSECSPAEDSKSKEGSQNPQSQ
Chain of Thyrotropin receptor (Homo sapiens) (P16473 whole entry, looked up): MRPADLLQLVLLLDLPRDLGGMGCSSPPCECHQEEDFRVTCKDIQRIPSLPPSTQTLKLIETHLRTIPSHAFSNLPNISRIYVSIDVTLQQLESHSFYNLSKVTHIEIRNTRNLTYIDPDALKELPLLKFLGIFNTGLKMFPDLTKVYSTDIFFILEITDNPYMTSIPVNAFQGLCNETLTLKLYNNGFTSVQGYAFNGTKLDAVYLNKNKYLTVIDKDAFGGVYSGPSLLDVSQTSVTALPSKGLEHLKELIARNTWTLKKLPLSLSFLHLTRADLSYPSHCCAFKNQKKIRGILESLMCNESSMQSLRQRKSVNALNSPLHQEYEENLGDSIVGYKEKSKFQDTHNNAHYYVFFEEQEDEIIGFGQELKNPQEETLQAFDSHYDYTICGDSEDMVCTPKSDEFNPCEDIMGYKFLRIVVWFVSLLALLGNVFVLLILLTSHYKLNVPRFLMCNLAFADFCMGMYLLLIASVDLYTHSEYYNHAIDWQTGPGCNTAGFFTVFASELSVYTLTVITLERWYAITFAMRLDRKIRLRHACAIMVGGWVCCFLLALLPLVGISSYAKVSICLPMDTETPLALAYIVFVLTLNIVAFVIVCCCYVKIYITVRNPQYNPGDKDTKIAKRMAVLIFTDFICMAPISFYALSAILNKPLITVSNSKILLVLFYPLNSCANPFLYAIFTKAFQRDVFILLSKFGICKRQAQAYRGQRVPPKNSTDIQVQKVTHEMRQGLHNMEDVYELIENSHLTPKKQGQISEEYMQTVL
Chain of Thyrotropin-releasing hormone receptor (Homo sapiens) (P34981 whole entry, looked up): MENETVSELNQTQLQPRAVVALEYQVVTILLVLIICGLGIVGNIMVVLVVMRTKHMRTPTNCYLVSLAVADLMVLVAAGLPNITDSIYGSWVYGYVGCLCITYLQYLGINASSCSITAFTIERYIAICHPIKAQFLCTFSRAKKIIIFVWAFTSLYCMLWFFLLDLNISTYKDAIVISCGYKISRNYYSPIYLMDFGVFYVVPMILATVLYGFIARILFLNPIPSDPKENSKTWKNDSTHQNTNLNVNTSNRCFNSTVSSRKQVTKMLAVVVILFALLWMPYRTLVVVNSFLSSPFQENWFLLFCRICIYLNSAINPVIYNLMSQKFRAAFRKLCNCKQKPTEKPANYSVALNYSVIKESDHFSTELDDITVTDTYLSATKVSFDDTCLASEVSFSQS
Chain of Progesterone receptor (Homo sapiens) (P06401 whole entry, looked up): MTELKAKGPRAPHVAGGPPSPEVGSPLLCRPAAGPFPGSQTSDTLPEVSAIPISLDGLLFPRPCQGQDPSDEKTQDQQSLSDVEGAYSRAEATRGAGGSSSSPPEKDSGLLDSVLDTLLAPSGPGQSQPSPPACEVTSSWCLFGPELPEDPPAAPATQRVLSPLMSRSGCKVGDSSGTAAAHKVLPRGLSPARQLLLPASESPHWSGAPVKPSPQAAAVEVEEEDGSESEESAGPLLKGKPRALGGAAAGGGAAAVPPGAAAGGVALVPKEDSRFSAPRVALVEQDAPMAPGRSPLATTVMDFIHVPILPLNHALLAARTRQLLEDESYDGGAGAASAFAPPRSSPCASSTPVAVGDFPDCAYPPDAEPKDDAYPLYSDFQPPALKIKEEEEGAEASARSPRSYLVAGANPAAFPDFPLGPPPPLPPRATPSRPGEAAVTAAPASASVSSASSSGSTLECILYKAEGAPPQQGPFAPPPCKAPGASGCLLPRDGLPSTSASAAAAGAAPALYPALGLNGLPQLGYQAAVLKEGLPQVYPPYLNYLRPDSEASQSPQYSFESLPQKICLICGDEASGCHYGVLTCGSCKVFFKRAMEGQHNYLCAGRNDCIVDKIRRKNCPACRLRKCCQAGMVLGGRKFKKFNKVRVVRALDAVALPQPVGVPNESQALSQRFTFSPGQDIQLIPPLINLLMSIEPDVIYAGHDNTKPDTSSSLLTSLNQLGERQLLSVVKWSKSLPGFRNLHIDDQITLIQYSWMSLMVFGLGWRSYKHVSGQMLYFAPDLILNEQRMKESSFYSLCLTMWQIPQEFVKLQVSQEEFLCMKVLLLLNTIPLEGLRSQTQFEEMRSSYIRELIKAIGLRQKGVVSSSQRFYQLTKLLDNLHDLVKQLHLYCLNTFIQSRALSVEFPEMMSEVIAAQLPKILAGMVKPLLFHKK

Cc1ccnc2c1NC(=O)c1cccnc1N2C1CC1
not listed: [17] | [18] | [19]
inactive: all other assays above

CCCCCCC(O)CCCCCCCCCCC(=O)O (stereo not drawn)
inactive and 30.6 µM (active): [6]
active: [1] 27.4 µM | [12] 48.7 µM and 15.4 µM
inactive and 48.6 µM (active): [5]
not listed: [10] | [11] | [15] | [19]
inactive: all other assays above

CCCCC(CC)COC(=O)CC(C(=O)OCC(CC)CCCC)S(=O)(=O)O (stereo not drawn)
active: [5] 26.3 µM and 30.6 µM | [6] 29.5 µM and 27.3 µM | [12] 29.5 µM
not listed: [3] | [7] | [10] | [11] | [13] | [17]
inactive: all other assays above

O=C(O)CCc1ccccc1
not listed: [17] | [18] | [19]
inactive: all other assays above

Cc1cc(C(C)(C)C)c(O)c(C(C)(C)C)c1
not listed: [10] | [18] | [19]
inactive: all other assays above

CC(C(O)c1ccc(O)cc1)N1CCC(Cc2ccccc2)CC1 (stereo not drawn)
not listed: [7] | [9] | [10] | [12] | [17]
inactive: all other assays above

COC(c1ccccc1)(c1ccccc1)[C@H](Oc1nc(C)cc(C)n1)C(=O)O
not listed: [5] | [10] | [11] | [16] | [18] | [19]
inactive: all other assays above

From PubChem BioAssay (Tox21)
